Source: PubChem BioAssay (EPA / NIEHS)
Several values for one entry are separate records, joined by “and”; a condition that tells them apart may be missing. Equal entries are not always repeated. Where a structure was tested more than once in an assay, its records may differ in their call. Activity calls are given as the source filed them. How the source made its calls: active means hit-call score of the fitted dose curve at least 0.9, where 1 is the maximum; inactive means score below 0.9.

read-out: Thrombomodulin, THBD (gene 7056); test: BSK_3C_Thrombomodulin: BioMAP Diversity Plus: 3C Assay for Thrombomodulin Biomarker Activity (AID 2283029); conditions: primary human endothelial cells (HUVEC); actives raise or lower the signal
Method in brief: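 Endothelial cells from umbilical vein are dosed with test chemical and incubated 24 h. Thrombomodulin is then quantified by ELISA, with DMSO serving as negative control and activity baseline.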

SMILES	outcome	AC50
OCCOc1ccccc1	inactive	–
Cc1cc(C)nc(NC(=O)NS(=O)(=O)c2ccccc2C(=O)OC2COC2)n1	inactive	–
C#CCN1C(=O)COc2cc(F)c(N3C(=O)C4=C(CCCC4)C3=O)cc21	inactive	–
N#Cc1c(Cl)c(Cl)c(Cl)c(C#N)c1Cl	–	148 nM (active)
CNC(=O)CSP(=S)(OC)OC	inactive	–
O=S1OCC2C(CO1)C1(Cl)C(Cl)=C(Cl)C2(Cl)C1(Cl)Cl (configuration not stated)	inactive	–
[2H]C1([2H])[n+]2ccccc2-c2cccc[n+]2C1([2H])[2H]	inactive	–
CNC(=O)/C=C(\C)OP(=O)(OC)OC	inactive	–
CC1(C)C(C=C(Cl)Cl)C1C(=O)OC(C#N)c1ccc(F)c(Oc2ccccc2)c1 (configuration not stated)	inactive	–

read-out: Urokinase-type plasminogen activator receptor (uPAR), PLAUR (gene 5329); test: BSK_4H_uPAR: BioMAP Diversity Plus: 4H Assay for Urokinase-type plasminogen activator receptor (uPAR) Biomarker Activity (AID 2283030); conditions: primary human endothelial cells (HUVEC); actives raise or lower the signal
Method in brief: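 uPAR level read by ELISA on HUVEC cultures (BioMAP 4H) 24 h post-dosing, analyzed for gain or loss relative to DMSO. Parallel SRB staining assessed overt cytotoxicity.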

SMILES	outcome	AC50
OCCOc1ccccc1	inactive	–
Cc1cc(C)nc(NC(=O)NS(=O)(=O)c2ccccc2C(=O)OC2COC2)n1	inactive	–
COP(=S)(OC)Oc1ccc(SC)c(C)c1	inactive	–
C#CCN1C(=O)COc2cc(F)c(N3C(=O)C4=C(CCCC4)C3=O)cc21	inactive	–
O=C(O)CCCOc1ccc(Cl)cc1Cl	inactive	–
N#Cc1c(Cl)c(Cl)c(Cl)c(C#N)c1Cl	–	1.81 µM (active)
CCS(=O)(=O)c1cccnc1S(=O)(=O)NC(=O)Nc1nc(OC)cc(OC)n1	inactive	–
CC[C@H](C)[C@H]1O[C@]2(C=C[C@@H]1C)C[C@@H]1C[C@@H](C/C=C(\C)[C@@H](O[C@H]3C[C@H](OC)[C@@H](O[C@H]4C[C@H](OC)[C@@H](O)[C@H](C)O4)[C@H](C)O3)[C@@H](C)/C=C/C=C3\CO[C@@H]4[C@H](O)C(C)=C[C@@H](C(=O)O1)[C@]34O)O2 (tested in a mixture with another compound)	–	8.93 µM (active)
CCC(C)Nc1c([N+](=O)[O-])cc(C(C)(C)C)cc1[N+](=O)[O-] (configuration not stated)	inactive	–
CNC(=O)CSP(=S)(OC)OC	inactive	–
O=S1OCC2C(CO1)C1(Cl)C(Cl)=C(Cl)C2(Cl)C1(Cl)Cl (configuration not stated)	–	30.5 µM (active)
O=[N+]([O-])/N=C1\NCCN1Cc1ccc(Cl)nc1	inactive	–
COC(=O)c1ccccc1S(=O)(=O)NC(=O)Nc1nc(C)nc(OC)n1	inactive	–
CCOCN(C(=O)CCl)c1c(C)cccc1CC	inactive	–
CCN(CC)C(=O)SCc1ccc(Cl)cc1	inactive	–
[2H]C1([2H])[n+]2ccccc2-c2cccc[n+]2C1([2H])[2H]	–	1.49 µM (active)
O=S(=O)(O)C(F)(F)C(F)(F)C(F)(F)C(F)(F)C(F)(F)C(F)(F)C(F)(F)C(F)(F)F	inactive	463 nM (active) and 14.2 µM (active)
CNC(=O)/C=C(\C)OP(=O)(OC)OC	inactive	–
CC1(C)C(C=C(Cl)Cl)C1C(=O)OC(C#N)c1ccc(F)c(Oc2ccccc2)c1 (configuration not stated)	inactive	–
CC(C)(C)C(O)C(Oc1ccc(Cl)cc1)n1cncn1 (configuration not stated)	inactive	–
O=C1c2ccccc2C(=O)N1SC(Cl)(Cl)Cl	inactive	–
O=C(O)C(F)(F)C(F)(F)C(F)(F)C(F)(F)C(F)(F)C(F)(F)C(F)(F)F	inactive	1.49 µM (active)
CC(C)OC(=O)Nc1cccc(Cl)c1	inactive	–
Oc1cc(Cl)ccc1Oc1ccc(Cl)cc1Cl	–	14.7 µM (active) [middle of 4 runs]
Clc1ccccc1-c1nnc(-c2ccccc2Cl)nn1	inactive	–
COP(=S)(OC)Oc1ccc([N+](=O)[O-])cc1	inactive	–
